Pf apPOL inh: Pf-apPOL DNA polymerase inhibition; Recombinant Pf-apPOL, molecular beacon fluorescence, 1.5 h; inhibition, % at 10 µM; hit rate 0.25% among 210,000; AID 1794808
mHTT-CaM PPI inh: disrupts binding of mutant huntingtin to calmodulin; P42858; AlphaScreen His-mHTT/GST-CaM binding, luminescence; inhibition, % at 15 µM; hit rate 3.6% among 190,000
Of the large screens only hits and unclear results are named; the others gave an inactive call; ! = not confirmed by another sample. This is a sample that favours compounds with a hit; in the whole collection about 3.6% have one here. Cut-off read from the data, not from the text of the source: active = inhibition above about 50%; inactive = the rest.

CCC(=O)N1CCN(c2nc3c(s2)CC(C(=O)Nc2ccc(C)cc2F)CC3)CC1 (stereo not drawn)	none
COc1c(C(=O)N2CCN(C3CCCCC3)CC2)sc2cccc(F)c12	none
CCCCCC(=O)N1C[C@@H](O)[C@H](n2cc(C3CC3)nn2)C[C@@H]1c1ccc(OC)cc1	none
O=S1(=O)C=C(Sc2cccc3cccnc23)c2ccccc21	mHTT-CaM PPI inh 68
COCCCNC(=O)c1ccc(C(C)C)cc1	none
COCCC1CCN(C(=O)c2cc(Cl)ccc2F)CC1	none
CC(=O)N1CCc2[nH]c3ccc(C(=O)N4CCN(Cc5ccccc5)CC4)cc3c2C1	none
CC(=O)Nc1ccc(C(=O)N2CCN(c3ccccc3)CC2)cc1[N+](=O)[O-]	none
Oc1ccc(Br)cc1/C=N/n1cnnc1	none (no result: Pf apPOL inh)
CC1CC(=O)Nc2c1c(NC(=O)c1ccc(S(=O)(=O)N3CCOCC3)cc1)nn2C (stereo not drawn)	mHTT-CaM PPI inh 100
CC1CCC2(CC1)SCC(=O)N2c1ccc(Br)cc1 (stereo not drawn)	none
Cc1ccc(N2CCC(NS(=O)(=O)c3cccc(F)c3)C2=O)cc1 (stereo not drawn)	none
COc1ccc(C=C2Oc3cc(OC(=O)c4cccc([N+](=O)[O-])c4)ccc3C2=O)c(OC)c1OC	none
CCOC(CNC(=O)Cn1cnc2sc(C)c(C)c2c1=O)OCC	none
COc1ccc(C2CC(=O)C3=C(C2)Nc2ccccc2NC3c2ccc(Cl)cc2)cc1OC (stereo not drawn)	none
FC(F)(F)c1cc(N2CCC(n3cccc3)CC2)c2ccccc2n1	none (no result: mHTT-CaM PPI inh)
COc1ccc(CN(CCC2(Cc3ccccc3)CCOC(C)(C)C2)C(C)=O)cc1 (stereo not drawn)	none
Oc1cccc2ccc(/C=C/c3ccc4c(c3)OCO4)nc12	none
COc1ccc(-c2cc3nc4c(c(=O)n3[nH]2)CCN(C(=O)Nc2ccc(C)cc2C)C4)cc1	none
COc1cc2c(cc1OC)C(COc1cccc(C(F)(F)F)c1)N(C(=O)c1ccco1)CC2 (stereo not drawn)	mHTT-CaM PPI inh 100
COc1ccc(OC)c(NC(=O)c2cc(C)n(CCN(C)C)c2C)c1	none
COc1ccc(-c2cc(-c3cc(C)ccc3O)[nH]n2)cc1	mHTT-CaM PPI inh 70
COc1cccc(C2=NC(C)(C)NC(c3cc(Cl)ccc3O)C2)c1 (stereo not drawn)	mHTT-CaM PPI inh 100.0
O=c1c2ccccc2nc2c3ccccc3c(NCc3ccco3)nn12	mHTT-CaM PPI inh 65.0
CCC(=O)Nc1ccc(C(=O)Nc2cccc(-c3nnc(-c4ccco4)o3)c2)cc1	none
C=CCN(c1ccccc1)S(=O)(=O)c1ccc2[nH]cc(C(=O)NCCOC)c(=O)c2c1	mHTT-CaM PPI inh 50
CCC(C)c1ccc(OCCCN2CCN(C)CC2)cc1 (stereo not drawn)	none
CCOc1ccc(C(=O)Nc2ccc(-n3nncc3-c3ccccc3)cc2)cc1OCC	none
CCOC(=O)N1CCC2(CC1)N=C(c1ccc3c(c1)OCO3)CC(c1ccccc1O)N2 (stereo not drawn)	none
O=C(Cc1ccc(Cl)cc1)NCCOc1ccc(-c2cccs2)nn1	none
COc1ccc(N2C(=O)C3CCCN3C2c2ccc(Cl)cc2)cc1Cl (stereo not drawn)	none
Cn1nc(NC(=O)c2ccc(F)cc2Cl)c2c1NC(=O)CC2c1ccco1 (stereo not drawn)	none
N#C/C(=C\c1cnn(-c2ccccc2)c1)c1nc2ccccc2[nH]1	none
CCc1cccc2c3c([nH]c12)CCC(NC(=O)C(C)CC)C3 (stereo not drawn)	none
COc1ccc2c(c1)C(C)(C)C1(C=Cc3cc([N+](=O)[O-])cc(OC)c3O1)N2C (stereo not drawn)	mHTT-CaM PPI inh 61
O=c1[nH]cnc2c1ncn2C1O[C@@H](CO)[C@H](O)[C@@H]1O (stereo partly drawn)	none (no result: Pf apPOL inh)
c1ccc(-n2ncc3c(NCCCn4ccnc4)nnnc32)cc1	none
CCN1C(=O)S/C(=C\c2cc3c(cc2Cl)OCO3)C1=O	none
O=C(c1cc2c(s1)CN(C1CCCC1)C2)N1CCc2ccccc2C1	none
Cc1ccc(S(=O)(=O)N2CC3CN(C(=O)CC(C)(C)C)CC(C2)O3)cc1	none
COc1ccc(CCCC(=O)O)cc1C	Pf apPOL inh 62.7
COc1cc(CNc2ccc(F)c(Cl)c2)cc([N+](=O)[O-])c1O	none
Cc1ccc(-n2nc(C)c3sc(N4CCCN(C(=O)C5CCCC5)CC4)nc32)cc1	none
COc1ccc2cccc(NC(=O)c3ccco3)c2n1	none
O=C(CSc1nnc(COc2ccccc2)n1-c1ccccc1)NC1CCCCC1	none
NS(=O)(=O)c1ccc(CNC(=O)Cn2cnc(-c3cccs3)cc2=O)cc1	none
O=C(O)c1nnn(-c2ccccc2F)c1-c1ccccn1	none
CN(C)C=Cc1ccnc(-c2cc(C=CN(C)C)ccn2)c1	Pf apPOL inh 66 (no result: mHTT-CaM PPI inh)
CC(=O)N1CCc2[nH]c3ccc(C(=O)N4CCCC4)cc3c2C1	mHTT-CaM PPI inh 61
Cc1[nH]nc(SCC(=O)Nc2cccc(Cl)c2)c1[N+](=O)[O-]	none
CC(C)(C)OC(=O)N1CCCC(CN)C1 (stereo not drawn)	none (no result: Pf apPOL inh)
COc1ccc(S(=O)(=O)CC(=O)Nc2nnc(-c3cc(C)oc3C)o2)cc1	mHTT-CaM PPI inh 57
CCOCC(=O)N1CCCC(c2ccnc(Nc3ccccc3C)n2)C1 (stereo not drawn)	none
O=C(CCc1nc2ccccc2n(Cc2c(F)cccc2Cl)c1=O)NCc1ccccc1	mHTT-CaM PPI inh 55
Cc1cc(-c2nnc(NC(=O)c3ccc(S(=O)(=O)N(C)C)cc3)o2)c(C)o1	mHTT-CaM PPI inh 58
CN(Cc1ccco1)S(=O)(=O)c1ccc2[nH]c3c(c2c1)CCCCC3	mHTT-CaM PPI inh 78
O=C(CC1c2ccccc2C=C(c2ccsc2)N1c1ccc(-c2cccnc2)cc1)C1CC1 (stereo not drawn)	mHTT-CaM PPI inh 84
Cc1cc2[nH]c(C(=O)Nc3ccccc3C)c(CN3CCCC3)c2s1	none
N=c1n(CCO)c2ccccc2n1Cc1ccc(Cl)c(Cl)c1	none
C(=Nc1cc(-c2ccccc2)nn1-c1ccccc1)c1cccnc1	mHTT-CaM PPI inh 50.0
CCCC(C)C(=O)Nc1ccc(OCC)cc1 (stereo not drawn)	mHTT-CaM PPI inh 100
O=C(c1ccc([N+](=O)[O-])cc1)N1N=C(C(F)(F)F)CC1(O)c1ccncc1 (stereo not drawn)	none
Cc1ccc(-c2nc(C(=O)NCCc3ccc(Cl)cc3)cs2)n1C	none
Cc1nc2ccccc2n1CC(O)COc1ccccc1Cl (stereo not drawn)	mHTT-CaM PPI inh 58
OCCn1c(-c2ccc(I)cc2)csc1=Nc1ccccc1	mHTT-CaM PPI inh 66.0
COc1ccc(C2=NN(C(=O)CN3CCOCC3)C(c3cccc(OC)c3OC)C2)cc1 (stereo not drawn)	none
O=[N+]([O-])c1ccc(Sc2cccc3cccnc23)c2ncccc12	none
CCN1c2cc(C)ccc2-n2cccc2C12CCN(C(=O)NC(C)C(=O)OC)CC2 (stereo not drawn)	mHTT-CaM PPI inh 67.7
Cc1nc2cc(NC(=O)Cc3csc(NC(=O)C4CCCC4)n3)ccc2s1	none

Source: PubChem
